Screening results as filed in PubChem BioAssay.
12-LOX inh – ALOX12 (human) lipoxygenase inhibition. P18054. purified 12hLO, xylenol orange hydroperoxide absorbance. Potency, µM (doses to about 108 µM), for the others: at the top dose activity change, negative = inhibition, most hits filed as inhibitors. 580,000 tested, 1.1% active. AID 1671190
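Hydroperoxide product was detected by ferrous iron/xylenol orange as the 573 to 405 nm absorbance ratio. Arachidonic acid at 40 uM (final) was turned over for 30 min at room temperature by 150 nM human 12hLO, pH 7.0 Hepes buffer, after 15 min compound preincubation.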
PLK1 PBD block – PLK1 (human) polo-box domain binding inhibition | AID 720504 | 360,000 tested, 2.8% active | P53350 | Plk1 PBD binding of FITC phosphopeptide, fluorescence polarization | Potency, µM, without a hit: max response, negative = inhibition, actives largely listed as inhibitors; also: series mostly up to about 57 µM; nearly all actives have a fitted effect of over 65% in size
Target sequence (P53350 whole entry, looked up, the tested form may be a part): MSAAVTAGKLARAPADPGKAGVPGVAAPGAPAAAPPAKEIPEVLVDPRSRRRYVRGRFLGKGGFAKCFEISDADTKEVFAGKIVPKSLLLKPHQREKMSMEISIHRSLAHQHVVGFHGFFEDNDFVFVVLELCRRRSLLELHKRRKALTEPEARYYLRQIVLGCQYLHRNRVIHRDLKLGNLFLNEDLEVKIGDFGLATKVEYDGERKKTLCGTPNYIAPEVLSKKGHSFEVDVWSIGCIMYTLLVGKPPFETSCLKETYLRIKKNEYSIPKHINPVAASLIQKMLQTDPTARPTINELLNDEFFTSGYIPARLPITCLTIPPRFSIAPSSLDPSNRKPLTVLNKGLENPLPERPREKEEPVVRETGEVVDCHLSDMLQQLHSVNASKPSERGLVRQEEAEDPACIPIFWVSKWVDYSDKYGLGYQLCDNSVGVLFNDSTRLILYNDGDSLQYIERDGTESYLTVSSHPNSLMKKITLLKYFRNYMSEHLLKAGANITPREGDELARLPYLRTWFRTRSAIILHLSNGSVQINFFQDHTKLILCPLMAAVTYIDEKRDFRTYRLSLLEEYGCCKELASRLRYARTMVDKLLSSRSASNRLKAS
Sfp PPTase inh – inhibitors of Bacillus subtilis Sfp phosphopantetheinyl transferase; Q9F4F7; 310,000 tested, 3.5% active; Potency, µM, without a hit: largest response in the series, negative = inhibition, actives largely listed as inhibitors; AID 1490; Biochemical Sfp PPTase activity, qHTS;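 also: the enzyme is Sfp with the accession as filed and its product quenches rhodamine fluorescence; 0% = enzyme reaction without inhibitor and -100% = no enzyme wells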
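Fluorescence-quenching assay: 15 nM Sfp-PPTase preincubated 15 min at room temperature with compound, then 5 uM rhodamine-CoA and 12.5 uM BHQ-2-labelled YbbR peptide added. Fluorescence (ex 525/em 598 nm) read at start and after 30 min; difference gives rate.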
VDR inhibitor – blocks the human vitamin D receptor; Potency, µM, without a hit: max response, negative = inhibition, most hits filed as inhibitors; P11473; 400,000 tested, 0.93% active; VDR-SRC2-3 peptide fluorescence polarization, 2 h
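Signal is fluorescence polarization, reporting how far test compounds block the interaction of VDR with the SRC2-3 coregulator peptide after a 2 h room-temperature incubation.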
* marks the source's active call; other numbers are inactive results; ? = inconclusive; · = not tested or not shown; ! = not confirmed by another sample; [ ] = another dose, or the depositor's remark. Only some compounds are listed: those with a hit (about 4.2% of all), similar ones and a draw of the others. Calls follow the shape of the dose curve; as a rule, active = well fitted curve in the direction sought with a large enough effect; inconclusive = small, poorly fitted or top-dose-only effect, or another doubt; inactive = no such curve, though single readings can be large; an effect the other way counts as inactive or inconclusive. Unless noted, % is scaled to controls: 0 for no effect and ±100 for the full control effect; potency is read from the fitted curve at half-maximal effect.

SMILES	12-LOX inh	PLK1 PBD block	Sfp PPTase inh	VDR inhibitor
Fc1ccc(Nc2ncnc3ccc(-c4ccoc4)cc23)cc1	?	·	-28%	40µM*
CCC1CN(C(=O)N2CCC(C(=O)N3CCN(c4cccc(C)c4C)CC3)CC2)c2ccccc2O1 (stereo not given)	0%	·	·	14%
CCOc1ccc(N=Cc2ccc(N(C)C)cc2)cc1	-24%	·	·	·
CCN1CCN(Cc2cc(=O)oc3cc(-c4ccccc4)c(O)cc23)CC1	32µM*	·	·	·
Cc1c(OC(C(=O)O)c2ccccc2)ccc2c3c(c(=O)oc12)CCC3 (stereo not given)	0%	1%	8%	11%
CCN1CCN(CCOCCOc2ccccc2)CC1	?	-3%	50µM*	-3%
Cc1cc(NC(=O)COc2ccc(C)c(C)c2)no1	12%	4%	16%	?
COc1ccc(C(=O)N/C(=C\c2ccco2)C(=O)OCc2ccco2)cc1	?	-8%	7%	3%
CN(C)c1ccc(N2C(=O)CSC2=S)cc1	-34%	-14%	-35%	89µM*
Cc1cc(-c2ccccc2)nc(N/N=C/c2ccc([N+](=O)[O-])cc2)n1	-12%	1%	-14%	-1%
O=C(CCCN1C(=O)/C(=C/c2cccs2)SC1=S)Nc1ccccn1	-15%	19µM*	?	-19%
COc1cc(NS(=O)(=O)c2cc3[nH]c(=O)[nH]c3cc2C)cc(OC)c1OC	-14%	·	·	-4%
Cc1cc(=O)[nH]c2c(C)cc(S(=O)(=O)N3CCCCC3)cc12	96%	-8%	8%	-17%
CC(C)C1CC(O)(C2(O)CCCCC2)ON1 (stereo not given)	-5%	3.4µM*	15%	-25%
COCCNCC(=O)Nc1ccccc1Sc1ccccc1	-7%	-12%	56µM*	-8%
CCc1c(C)nc(SCC(=O)Nc2ccc3c(c2)OCCO3)[nH]c1=O	3%	-6%	7%	11%
OCCNc1nc(Nc2cccc(O)c2)nc2ccccc12	?	-7%	-17%	6%
O=[N+]([O-])c1cnc(Sc2ccncn2)s1	-82%	0.67µM*	?	22µM*
COc1ccc2cc(CN(Cc3ccco3)C(=S)NCC3CCCO3)c(=O)[nH]c2c1 (stereo not given)	-12%	-10%	-16%	6%
CCN1CCN(CCOc2ccc(Br)cc2C)CC1	?	-2%	50µM*	?
COc1cccc(/C=C/C(=C2/C(=O)N(c3ccccc3)N=C2C)c2ccc(C)cc2)c1OC	-1%	-16%	-2%	-3%
CCOCCn1c(=O)c2c(nc3n2CCCN3Cc2ccccc2)n(C)c1=O	0%	-17%	10%	7%
COc1ccccc1/C=C(\C#N)C(=O)c1cccn1C	-15%	?	-3%	?
Cc1nc2ccc(NC(=O)[C@@H](NC(=O)c3c(F)cccc3F)C(C)C)cc2s1	-3%	-5%	·	9%
O=C(CN(CC(=O)Nc1ccc(F)cc1)CC(=O)Nc1ccc(F)cc1)Nc1ccc(F)cc1	13µM*	·	·	·
SMILES	12-LOX inh	PLK1 PBD block	Sfp PPTase inh	VDR inhibitor
CCn1c(CCc2cccc(NC(=O)c3ccc(C#N)cc3)c2)nc2ccccc21	77%	·	·	·
CCN(CC)S(=O)(=O)c1ccc2oc(C(=O)NCc3ccc(C)cc3)c(C)c2c1	16%	?	25µM*	14%
Fc1ccccc1NC(=S)N1CCOCC1	-3%	-5%	5%	-8%
Cc1csc(NC(=O)CSc2nncc(=O)n2N)n1	0%	1%	-14%	-10%
COc1ccc(N2C=C3C(=O)C(C)(OC(=O)CCc4ccccc4)C(=O)C=C3C=C2c2ccc(C#N)cc2)cc1 (stereo not given)	-28%	-19%	-1%	-15%
O=C(COc1ccccc1-c1ccccc1)N/N=C/c1cccc2ccccc12	-16%	0%	1%	14%
O=C(COc1ccccc1)NC(NC(=S)Nc1ccccc1C(=O)O)C(Cl)(Cl)Cl (stereo not given)	?	27µM*	-15%	?
Cc1ncc(CO)c(/C=N/NC(=O)c2ccccc2Br)c1O	2%	-1%	16%	0%
O=C1S/C(=C/c2ccc(N3CCOCC3)o2)C(=O)N1Cc1ccc(F)cc1	10µM*	36%	3.5µM*	?
CCCCC(=O)NC(=S)Nc1cccc(C(=O)O)c1	-9%	-2%	19%	-3%
COc1ccc(-c2ccc(SCC(=O)NCc3ccco3)nn2)cc1OC	-17%	-8%	50µM*	-5%
N#Cc1c(NC(=S)NC(=O)c2ccccc2)sc2c1CCN(CCc1ccccc1)C2	·	·	56µM*	·
CC(=O)c1c(C)nn(CCC(=O)O)c1C	?	15µM*	6%	?
Nc1nc(SCC(=O)c2ccc(Oc3ccccc3)cc2)n[nH]1	-24%	-27%	50µM*	-28%
Cc1ccc(-n2nc(-c3cccnc3)cc2C(=O)N2CCOCC2)c(C)c1	?	?	-3%	-7%
O=C([C@H]1C[C@@H](F)CN1S(=O)(=O)c1ccccc1F)N1CCOCC1	29%	·	·	·
C=CCN1[C@H](C)COc2cc(N3CCCC3)ccc2S1(=O)=O	1%	·	·	·
O=C(CC1Sc2ccc(C(F)(F)F)cc2NC1=O)Nc1ccc2c(c1)OCO2 (stereo not given)	-3%	·	·	·
CC(=O)c1sc(N/N=C2\CC3CCC2(C)C3(C)C)nc1C (stereo not given)	1%	?	28µM*	-12%
O=C(NN=C1CCCCCC1)NC1CCCCC1	-4%	-5%	11%	1%
COc1ccc2c(Sc3ccc(C)cc3)c(C(=O)NC(C)C)[nH]c2c1	-24%	·	·	4%
COC(=O)c1sc2ncccc2c1OCc1c(Cl)cccc1Cl	40µM*	1%	3%	7%
O=C(/C=C/c1ccc2ccccc2c1)c1ccccc1F	5%	·	·	·
CCOC(=O)C(C)Sc1nc(=O)n2ccccc2n1 (stereo not given)	0%	24µM*	6%	-13%
COc1cccc(-c2cc(C3CCN(C(=O)Nc4ccc(F)cc4F)CC3)[nH]n2)c1	28%	·	·	·
COc1ccc2c(c1)c(=O)oc1c(C)c(OCc3ccc(C(=O)O)cc3)ccc12	·	30µM*	-12%	-6%
COc1ccc(C(=O)N/C(=C\c2cccc([N+](=O)[O-])c2)C(=O)Nc2cccc(C(=O)O)c2)cc1	-12%	-3%	5%	6%
